NALP1 yeast inh: inhibitors of NALP1 inflammasome in yeast. S. cerevisiae NALP1/ASC/caspase-1 growth, X-gal OD620, 72 h. inhibition, % at 10 µM. 280,000 compounds, 0.61% hits; in the data active = inhibition mostly above about 24%, no sharp cut-off; inactive = mostly below about 32%
tim23-1 inh: growth inhibitors of tim23-1 mutant yeast. S. cerevisiae tim23-1 growth, BacTiter-Glo luminescence, 24 h. inhibition, % at 20 µM. AID 463212. 330,000 compounds, 1.3% hits;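 active = growth inhibition of the mutant yeast at or above 50%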;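 also: temperature-sensitive mutant grown at 25 °C; plate controls were DMSO-treated mutant yeast for no effect and medium wells lacking yeast for full effect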
TIM10 inh: growth inhibitors of TIM10 yeast strain; AID 463195; S. cerevisiae TIM10 strain growth, BacTiter-Glo luminescence, 24 h; 330,000 compounds, 1.4% hits; inhibition, % at 10 µM;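 active = inhibition of 40% or more at the single tested concentration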;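 also: wild-type TIM10 isogenic control strain grown at permissive 25 °C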
tim10-1 inh: growth inhibitors of tim10-1 mutant yeast. inhibition, % at 20 µM. S. cerevisiae tim10-1 ts strain growth, BacTiter-Glo, 24 h. 330,000 compounds, 2.2% hits;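 active = inhibition of at least 40%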;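 also: mutant grown at 25 °C; 0% = DMSO wells with yeast and 100% = wells holding no yeast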
NLRP3 yeast inh: blocks the NALP3 inflammasome reconstituted in yeast. Yeast reconstituted NLRP3/ASC/caspase-1, beta-gal luminescence, 24 h. inhibition, % at 10 µM. 330,000 compounds, 0.39% hits;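 active = inhibition of 50% or more; inactive = inhibition below 50%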;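 also: plate controls were induced DMSO wells for no effect and uninduced yeast grown without galactose for full effect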
tim10-1 confirm: confirmation of tim10-1 mutant yeast growth inhibitors; shares compounds with tim10-1 inh; S. cerevisiae tim10-1 ts strain growth, BacTiter-Glo, 24 h; inhibition, % at 20 µM; 7,400 compounds, 56% hits;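 active = inhibition of yeast growth at or above a set limit in either of two repeat tests at 20 µM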;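 also: tim10-1 mutant grown at permissive 25 °C to find synthetic lethal compounds; 0% = DMSO yeast wells and 100% = medium wells without yeast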
tim10 confirm: confirmation of TIM10 yeast growth inhibitors; shares compounds with TIM10 inh; S. cerevisiae tim10 strain growth, BacTiter-Glo luminescence, 24 h; inhibition, % at 10 µM; 4,600 compounds, 63% hits;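 active = inhibition of yeast growth at or above a set limit in either of two replicates at 10 µM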;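 also: this counterscreen used the strain with wild-type TIM10; 0% = yeast with DMSO and 100% = medium wells lacking yeast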
An asterisk follows results filed as active; x = not tested or not shown. Shown are actives, neighbours in structure and some others; about 4% of the full set was active somewhere.

SMILES	NALP1 yeast inh	tim23-1 inh	TIM10 inh	tim10-1 inh	NLRP3 yeast inh	tim10-1 confirm	tim10 confirm
CCCCC(=O)N1C/C=C\C(c2ccc(OC)cc2)N(Cc2ccc(F)cc2)C(=O)C1 (stereo not given)	x	32	7	16	-2	x	x
O=C(CN(C1CCCCC1)S(=O)(=O)c1ccc(Cl)cc1)NCCCO	7	17	-1	14	-10	x	x
NC(=S)Nc1cccc2cc3ccccc3cc12	15	44	40*	40*	26	26	32*
CC(C)(C)c1ccc(CSc2nnc(-c3ccccn3)n2Cc2ccco2)cc1	36	41	45*	42*	4	48*	38*
CCn1cc(CN2CCC(n3nccc3NC(=O)c3cccc(F)c3)CC2)cn1	3	11	-1	4	-9	x	x
COc1ccccc1NC(=O)CSc1nnc(C)s1	17	16	0	16	9	x	x
N#Cc1cccc(NC(=O)Cn2cnc(S(=O)(=O)N3CCCC3)c2)c1	28	10	6	-10	4	x	x
CC(C)(C)NC(=O)c1ccc2c(c1)C1C3CCC(C3)C1C(c1ccccc1)N2 (stereo not given)	28	44	42*	44*	7	34*	-9
CCOC(=O)c1nn(-c2ccc(C)cc2)cc1C(=O)c1ccccc1	56	28	12	28	18	x	x
COc1cc(CCC(=O)OCc2nnc(-c3ccccc3)o2)cc(OC)c1OC	8	19	21	32	-10	x	x
COc1ccc(C(=O)n2nnc3ccccc32)cc1Br	-14	40	40*	52*	8	22	0
COc1cccc2cc(-c3ccnc(N)n3)oc12	10	-1	17	3	25	x	x
Cc1cccc(C(=O)Nc2cccc(Br)c2)c1[N+](=O)[O-]	-5	43	65*	58*	1	54*	50*
O=C(/C=C/c1cccs1)c1cc(F)ccc1OC(=O)N1CCOCC1	x	47	54*	53*	3	55*	-26
O=c1c2ccccc2nc2c3ccccc3c(NCc3cccnc3)nn12	14	24	49*	54*	13	64*	51*
O=S(=O)(N[C@H](CO)c1ccccc1)c1ccc(Br)cc1F	x	27	-7	7	x	x	x
CCC(C)c1ccc(NC(=O)c2ccco2)cc1 (stereo not given)	8	38	21	36	35	x	x
N/C(=N\OC(=O)CC(c1ccccc1)c1ccccc1)c1cccnc1	-2	35	37	47*	17	61*	x
COc1ccc(/C(N)=N/OC(=O)Cc2ccc(C)cc2)cc1OC	6	21	9	19	30	x	x
CCOC(=O)C(C(=O)OCC)C(Nc1ccccc1)c1ccccc1 (stereo not given)	28	37	43*	61*	31	50*	-19
O=C(Nc1ccc(Cl)cc1Cl)c1cccc(N2C(=O)C=CC2=O)c1	x	37	95*	59*	6	96*	100*
Cc1cccc(N2CCN(C(=O)C3(S(=O)(=O)c4ccc(Cl)cc4)CC3)CC2)c1C	2	-5	-2	-28	-16	x	x
Cc1ccc(NC(=O)C2CCN(c3ncnc4sc(C)c(C)c34)CC2)cc1S(=O)(=O)N(C)C	x	-7	8	-11	-6	x	x
CC(=O)Oc1ccc(N2C(=O)C3C(C2=O)C2(C)C=CC3(C)O2)cc1 (stereo not given)	-10	2	83*	56*	-12	93*	87*
CCCOc1ccc(-c2c(C(=O)N/N=C/c3cccs3)nnn2-c2nonc2N)cc1	-3	-4	4	-1	4	x	x
Cc1nc(C)c(N)c(=O)[nH]1	4	-5	8	8	17	x	x
CCOC(=O)C1=C(CSc2nc(C)ccc2C#N)OC(N)=C(C#N)C1c1cccc(OC)c1OC (stereo not given)	7	25	39	45*	24	45*	x
COc1ccccc1-c1c(C)nn2c(N3CCOCC3)cc(C)nc12	17	14	20	27	-1	x	x
Cc1c(OC(=O)CNC(=O)OC(C)(C)C)ccc2c3c(c(=O)oc12)CCC3	13	41	45*	49*	-9	39*	47*
